High-throughput results: PubChem, National Center for Advancing Translational Sciences (NCATS)
GLP1R cytotox: cytotoxicity counter-screen for GLP-1 receptor inverse agonists. 410,000 compounds, 0.13% hits. AID 624418. Potency, µM (top dose mostly 38.3 µM), inactives show at the top dose activity change, negative = inhibition, hits mostly inhibitors. HEK293 cAMP-luciferase reporter cells, luminescence, 24 h;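 note: loss of luciferase light is scored as toxicity; potency is the fitted concentration of half-maximal effect; % is set by controls: 0 for no effect and ±100 for the full control effect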
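Quantitative HTS format, 1536 wells, 200 cells/uL seeded. Compounds: 23 nL, 24 h, 37 °C. Detection: luciferase reagent, luminescence at 12 min RT; decreased signal taken as cytotoxic.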
CCT modulator: cytosolic chaperonin activity modulation; activity change, % (concentration not given with the values), hits read low; AID 651819; 360,000 compounds, 0.3% hits; purified chaperonin ATPase assay, HTRF ADP detection, 30 min; in the data active = activity change below about -30%; note: % is set by controls: 0 for no effect and ±100 for the full control effect
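We incubate TRiC, 40 or 20 nM final, with library compounds at 76 uM and 10 uM ATP for 30 min at 37 °C. ADP formed is detected with Transcreener HTRF reagents after 30 min at room temperature.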
MmCpn inh: blocks the Methanococcus maripaludis chaperonin Mm-Cpn; purified Mm-Cpn ATPase, ADP Transcreener TR-FRET; Potency, µM (highest dose often 76.9 µM), for the others: at the highest dose activity, negative = inhibition, usual class: inhibitors; 330,000 compounds, 0.031% hits; note: potency is the fitted concentration of half-maximal effect; % is set by controls: 0 for no effect and ±100 for the full control effect; nearly all actives have a fitted effect of over 80% in size
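Measured: ADP formation by purified Mm-CPN. Conditions: 25 nM protein, 10 uM ATP, Tris pH 7.4 with Mg2+, K+ and DTT, 37°C for 30 min. Detection: Transcreener HTRF after 30 min at room temperature.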
GLP-1R agonist: agonists of human GLP-1 receptor; Potency, µM (doses to about 45.6 µM), for inactives: top-dose activation, actives largely listed as activators; P43220; 380,000 compounds, 0.007% hits; HEK293 GLP-1R CRE-luciferase, luminescence, 4-6 h; cells express a hypersensitive GLP-1R form; AID 624172; note: potency is the fitted concentration of half-maximal effect; % of control where 0% means no effect
Target sequence (P43220 whole entry, looked up): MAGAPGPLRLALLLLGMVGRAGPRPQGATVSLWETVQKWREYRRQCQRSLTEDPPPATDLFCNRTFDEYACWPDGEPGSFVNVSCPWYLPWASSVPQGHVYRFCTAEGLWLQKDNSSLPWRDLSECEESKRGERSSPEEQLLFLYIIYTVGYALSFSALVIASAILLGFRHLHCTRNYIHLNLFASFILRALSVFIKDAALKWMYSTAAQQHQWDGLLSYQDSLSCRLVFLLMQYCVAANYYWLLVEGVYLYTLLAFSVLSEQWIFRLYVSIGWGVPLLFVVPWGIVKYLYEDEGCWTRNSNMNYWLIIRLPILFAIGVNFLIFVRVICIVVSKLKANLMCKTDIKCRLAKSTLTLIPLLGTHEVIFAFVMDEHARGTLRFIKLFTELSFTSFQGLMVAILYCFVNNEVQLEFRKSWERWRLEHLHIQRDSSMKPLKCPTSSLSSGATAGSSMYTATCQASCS
GLP1R inv ag: GLP-1 receptor (human) inverse agonism | P43220 | HEK293 GLP-1R CRE-luciferase, luminescence, 24 h; GLP-1R form is constitutively active | Potency, µM (highest dose often 38.3 µM), for inactives: at the top dose activity change, negative = inhibition, usual class: inhibitors | 410,000 compounds, 1.6% hits | AID 624417; note: potency is the fitted concentration of half-maximal effect; % is set by controls: 0 for no effect and ±100 for the full control effect; nearly all actives have a fitted effect of over 55% in size
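Readout was luciferase luminescence, measured 12 min after detection reagent at room temperature. Beforehand, GLP-1R reporter HEK293 cells had sat 12 h, then received compounds for 24 hr at 37 deg C.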
uPA generation: blocks generation of uPA at the cell surface | cell surface uPA generation assay, qHTS | Potency, µM (highest dose often 38.3 µM), inactives show at the top dose activity change, negative = inhibition, actives largely listed as inhibitors | 330,000 compounds, 0.31% hits | AID 540303; active = well fitted inhibition curve with a large enough effect; inconclusive = small, poorly fitted or top-dose-only effect; inactive = no such curve, though single readings can be large or run the other way; tested in mouse RAW 264.7 cells; note: potency is the fitted concentration of half-maximal effect; % is set by controls: 0 for no effect and ±100 for the full control effect; nearly all actives have a fitted effect of over 55% in size
The depositor's hits bear a star; u = inconclusive; x = not tested or not shown. An excerpt weighted towards active compounds, which were near 2.2% of everything screened. Unless noted, calls come from the whole dose curve; as a rule, active = well fitted curve in the direction sought with a large enough effect; inconclusive = small, poorly fitted or top-dose-only effect, or another doubt; inactive = no such curve, though single readings can be large; an effect the other way counts as inactive or inconclusive.

SMILES	GLP1R cytotox	CCT modulator	MmCpn inh	GLP-1R agonist	GLP1R inv ag	uPA generation
Cc1ccc(-c2nc3n(n2)Cc2ccccc2-3)cc1	4%	-1	0%	-32%	u	-9%
O=C(NCc1ccccc1)c1ccc2c(c1)N(Cc1ccc(F)cc1)CCS2	-1%	x	x	x	5.6µM*	x
COC(=O)c1cn(NC(=O)c2cc([N+](=O)[O-])ccc2F)c(=O)c2ccccc12	-6%	-2	-2%	1%	1.6µM*	u
CC(=O)c1cccc(NC(=O)NCCc2ccc(Cl)cc2)c1	-11%	0	0%	-2%	u	2%
O=[N+]([O-])c1ccc(N/N=C2\CC3CC=CC23)cc1 (stereo not drawn)	u	2	-1%	11%	1.3µM*	u
COc1ccc(C2NC(=O)NC(C)=C2C(=O)Nc2cc(C)cc(C)c2)c(OC)c1 (stereo not drawn)	4%	x	x	1%	9%	x
Cc1ccc(S(=O)(=O)N2CCOCC2)cc1NC(=O)CN1CCC(Cc2ccccc2)CC1	-7%	0	-4%	10%	7.1µM*	-13%
O=C(Cn1c(=O)n(Cc2ccc3c(c2)OCO3)c(=O)c2ccc(C(=O)NC3CCCCC3)cc21)Nc1ccccc1F	3%	x	x	x	15%	x
CCOc1ccc(NC(=O)c2c(NCc3sccc3C)sc3c2CCCCC3)cc1	-1%	x	x	x	9%	x
Cc1ccc(C(=O)NCc2ccc3c(c2)CCN3C(=O)c2ccc(C)cc2)cc1	-7%	x	x	x	-17%	x
Cc1ccc(CNC(=O)c2ccc(Cn3nc(C)cc3C)o2)cc1	-2%	-73*	-1%	-5%	u	-8%
Cn1cc(CN2CCCC(C(=O)c3ccc(-c4ccccc4)cc3)C2)cn1 (stereo not drawn)	u	0	1%	-9%	-37%	-21%
CC(C)c1ccc(NC2CCCN(C(=O)CC3CCCC3)C2)cc1 (stereo not drawn)	6%	2	0%	20%	6.3µM*	-10%
CCOc1ccc(NC(=O)c2cnccn2)cc1	-12%	0	2%	-1%	u	-18%
CC(C(=O)NCc1ccc(Cl)cc1)n1ccc2cc(S(=O)(=O)N3CCCCCC3)ccc21 (stereo not drawn)	-16%	x	x	x	u	x
CN(CCCNC(=O)C1CCC(CNS(=O)(=O)c2ccccc2)CC1)Cc1ccccc1 (stereo not drawn)	-1%	1	2%	9%	3.5µM*	-8%
Cc1ccccc1Cn1c(CN2CCC(C(=O)NCCc3ccccc3)CC2)cc2ccccc21	2%	x	x	x	11µM*	x
Cc1cccc(-c2cc3nc(C)cc(NCCCN(C)C)n3n2)c1	-12%	-4	1%	-4%	0%	-4%
CCOC(=O)c1cc(-c2ccc(OC)cc2)n(CCC(=O)Nc2cccc(C(C)=O)c2)c1C	-2%	x	x	x	6%	x
N#Cc1c(-c2ccccc2)c(-c2ccccc2)nn(CC(=O)NNC(=O)Nc2ccccc2)c1=O	u	-3	-2%	-14%	u	u
C=CCn1cc(/C=C/c2cc[n+](C)cc2)c2ccccc21	126%	-2	1%	-4%	u	10µM*
CCCc1cc(C(=O)N(C2CCCCC2)C2CCCCC2)no1	-2%	0	0%	-6%	8.9µM*	-1%
CC(C)(C)CC(C)(C)NCC(O)COc1c(F)cc(Br)cc1F (stereo not drawn)	-5%	0	0%	-20%	10µM*	-12%
C/C(=N\NC(=S)NC1CCCCC1)c1ccccc1	u	1	1%	6%	5.6µM*	-9%
Cc1ccc(N2CC(C(=O)NCC3CCCO3)CC2=O)cc1Cl (stereo not drawn)	11%	-143*	1%	-2%	18%	-1%
SMILES	GLP1R cytotox	CCT modulator	MmCpn inh	GLP-1R agonist	GLP1R inv ag	uPA generation
c1ccc2c(CCNc3ncnc4nc[nH]c34)c[nH]c2c1	-15%	0	0%	7%	u	2.8µM*
COc1ccc(-c2nn(-c3ccccc3)cc2/C=N/Nc2ccc3ccccc3n2)cc1OC	13µM*	-2	-2%	17%	u	-10%
CCOc1ccccc1N=NC1C(=O)N(C(N)=S)N=C1C (stereo not drawn)	u	2	-2%	-2%	0.89µM*	u
COc1cc2c(cc1OC)CN(C(=O)c1ccc([N+](=O)[O-])o1)CC2	7%	-5	0%	20%	68%	-2%
Cc1cc(N2CCN(C)CC2)nc2ccc(NC(=S)NCCCN3CCc4ccccc4C3)cc12	4.5µM*	-4	2%	22%	u	0%
O=c1c2ccccc2sc2c(CO)ccc(NCCN3CCCCC3)c12	7.9µM*	-2	x	-13%	10µM*	-12%
CCN1CCN(Cc2ccc(NC(=O)c3ccc(C)c(NC(=O)c4nccnc4N)c3)cc2C(F)(F)F)CC1	-61%	0	2%	0%	1%	-12%
COC(=O)CNC(c1ccccc1)c1cc(Br)ccc1NC(C)=O (stereo not drawn)	0%	-2	1%	-2%	3%	-5%
COc1ccc(NC(=O)CSc2nc(-c3ccccc3)[nH]c2-c2ccccc2)cc1OC	-26%	x	x	x	u	x
CCOc1ccc2oc(=O)cc(CN3CCN(c4ccc(OC)cc4)CC3)c2c1	16%	x	x	x	5%	x
Cc1ccccc1Oc1cc(-n2ncc(Cl)c(Cl)c2=O)ncn1	3.2µM*	-2	-8%	-22%	u	2.2µM*
CCN(C(=O)c1cc(S(=O)(=O)N2CCc3ccccc32)cn1C)c1cccc(C)c1	2%	x	x	x	-31%	x
COc1ccc(-n2cc(C(=O)NC(C)c3ccccc3)c3ccccc3c2=O)cc1 (stereo not drawn)	-7%	x	x	x	u	x
CC(C)c1ccc(/C=C(\c2nc3ccccc3[nH]2)S(=O)(=O)c2ccccc2)cc1	-24%	-4	1%	-20%	u	-8%
Cc1c(C)n(Cc2ccc(Cl)cc2)c2ccc(C(=O)NCCN3CCOCC3)cc12	-8%	1	1%	7%	3.5µM*	-10%
O=[N+]([O-])c1cc(S(=O)(=O)N2CCCCCC2)ccc1Cl	11µM*	-1	-3%	-6%	u	5%
CC(=O)Nc1ccc(SC[C@H](C)CN2CC[C@H](C(C)(C)C)CCC2=O)cc1	-32%	1	0%	4%	10µM*	-2%
COc1cccc(Cn2c(=O)ccc3ccccc32)c1	1%	-1	-3%	-1%	8%	-16%
